Test results as given in PubChem BioAssay (NCATS).
Activity calls are given as the source filed them. Entries that show only a call come without a potency. Calls come from the whole dose curve; as a rule, active = well fitted curve in the direction sought with a large enough effect; inconclusive = small, poorly fitted or top-dose-only effect, or another doubt; inactive = no such curve, though single readings can be large; an effect the other way counts as inactive or inconclusive.

Target: Alpha-galactosidase (Coffea arabica) (UniProt Q42656)
Sequence (Q42656 whole entry, looked up): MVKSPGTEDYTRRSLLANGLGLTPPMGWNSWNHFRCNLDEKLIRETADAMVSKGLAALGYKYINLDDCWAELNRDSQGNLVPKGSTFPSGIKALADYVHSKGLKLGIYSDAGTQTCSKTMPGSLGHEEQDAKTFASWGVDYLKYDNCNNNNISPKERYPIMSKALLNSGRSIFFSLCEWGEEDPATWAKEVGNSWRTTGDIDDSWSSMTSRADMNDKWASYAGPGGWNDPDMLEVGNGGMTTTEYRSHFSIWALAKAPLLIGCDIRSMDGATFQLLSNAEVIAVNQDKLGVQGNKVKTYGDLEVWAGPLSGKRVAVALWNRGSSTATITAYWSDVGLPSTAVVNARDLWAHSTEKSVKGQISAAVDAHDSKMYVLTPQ
Experiment: Counterscreen for Glucocerebrosidase Inhibitors: qHTS Assay for Coffee Bean alpha-Galactosidase at pH 4.5 (AID 957)
Conditions: purified coffee bean alpha-galactosidase, fluorogenic substrate; series mostly up to 76.9 µM
How it was run: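 Fluorogenic read-out: 4-methylumbelliferone at Ex 365/Em 440 nm after NaOH/glycine stop (pH 10). Enzyme 2 nM, 4-MU-alpha-galactoside 80 uM, citrate buffer pH 4.5, 20 min RT; normalized to no-enzyme and enzyme controls.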

Q: With `CC(=O)CCCCn1c(=O)c2c(ncn2C)n(C)c1=O` as the compound, how does the outcome read?
A: Its outcome is “inactive”.

Q: For `CN1CCC(=C2c3ccccc3C=Cc3ccccc32)CC1`, which outcome is on record?
A: The outcome was “inactive”.

Q: Which outcome does the source give for `Clc1ccc2c(c1)C(N1CCNCC1)=Nc1ccccc1O2` here?
A: The outcome was “inactive”.

Q: Which outcome does the source give for `CCN(CC)CCOC(=O)C1(C2CCCCC2)CCCCC1` here?
A: Its outcome is “inactive”.

Q: Which outcome does the source give for `Cc1cn[nH]c1` here?
A: The outcome was “inactive”.

Q: With `OCCN1CCN(CCCN2c3ccccc3Sc3ccc(C(F)(F)F)cc32)CC1` as the compound, how does the outcome read?
A: The outcome was “inactive”.

Q: For `Cc1cn([C@H]2C=C[C@@H](CO)O2)c(=O)[nH]c1=O`, which outcome is on record?
A: Its outcome is “inactive”.

Q: Which outcome does the source give for `CN1CCN(C2=Nc3ccccc3Oc3ccc(Cl)cc32)CC1` here?
A: Its outcome is “inactive”.

Q: For `CN(Cc1cnc2nc(N)nc(N)c2n1)c1ccc(C(=O)N[C@@H](CCC(=O)O)C(=O)O)cc1`, which outcome is on record?
A: The outcome was “inactive”.

Q: Which outcome does the source give for `COc1cc2c(c(OC)c1OC)-c1ccc(OC)c(=O)cc1[C@@H](NC(C)=O)CC2` here?
A: Its outcome is “inactive”.

Q: For `Clc1ccc(C(c2ccccc2Cl)C(Cl)Cl)cc1` (centres undefined), which outcome is on record?
A: Its outcome is “inactive”.

Q: With `Fc1ccc([C@@H]2CCNC[C@H]2COc2ccc3c(c2)OCO3)cc1` as the compound, how does the outcome read?
A: Its outcome is “inactive”.

Q: For `CC1=NS(=O)(=O)c2cc(Cl)ccc2N1`, which outcome is on record?
A: The outcome was “inactive”.

Q: For `O=C1c2c(O)ccc(O)c2C(=O)c2c(NCCNCCO)ccc(NCCNCCO)c21`, which outcome is on record?
A: Its outcome is “inactive”.

Q: Which outcome does the source give for `Cc1ccccc1N1C(=O)c2cc(S(N)(=O)=O)c(Cl)cc2NC1C` (centres undefined) here?
A: Its outcome is “inactive”.

Q: For `CCC1(c2ccccc2)C(=O)NCNC1=O`, which outcome is on record?
A: The outcome was “inactive”.

Q: Which outcome does the source give for `COc1ccc(Cc2nccc3cc(OC)c(OC)cc23)cc1OC` here?
A: Its outcome is “inactive”.

Q: With `CC(=O)N[C@@H](CS)C(=O)O` as the compound, how does the outcome read?
A: The outcome was “inactive”.

Q: Which outcome does the source give for `CC/C(=C(\c1ccccc1)c1ccc(OCCN(C)C)cc1)c1ccccc1` here?
A: Its outcome is “inactive”.

Q: Which outcome does the source give for `COc1cc(Cc2cnc(N)nc2N)cc(OC)c1OC` here?
A: The outcome was “inactive”.

Q: With `CCCNC(=O)NS(=O)(=O)c1ccc(Cl)cc1` as the compound, how does the outcome read?
A: The outcome was “inactive”.

Q: With `CN/C(=C\[N+](=O)[O-])NCCSCc1ccc(CN(C)C)o1` as the compound, how does the outcome read?
A: The outcome was “inactive”.

Q: For `N=c1nc(N2CCCCC2)cc(N)n1O`, which outcome is on record?
A: The outcome was “inactive”.

Q: Which outcome does the source give for `CN[C@H]1CC[C@@H](c2ccc(Cl)c(Cl)c2)c2ccccc21` here?
A: Its outcome is “inactive”.

Q: Which outcome does the source give for `CCCN(CCC)CCc1cccc2c1CC(=O)N2` here?
A: Its outcome is “inactive”.

Q: With `CC1=C(/C=C/C(C)=C/C=C/C(C)=C/C(=O)Nc2ccc(O)cc2)C(C)(C)CCC1` as the compound, how does the outcome read?
A: Its outcome is “inactive”.

Q: For `O=C(C1CCCCC1)N1CC(=O)N2CCc3ccccc3C2C1` (centres undefined), which outcome is on record?
A: The outcome was “inactive”.

Q: For `CN1CCC[C@@H]1CCO[C@](C)(c1ccccc1)c1ccc(Cl)cc1`, which outcome is on record?
A: Its outcome is “inactive”.

Q: For `CC[N+](C)(C)c1cccc(O)c1`, which outcome is on record?
A: Its outcome is “inactive”.

Q: For `CN(C)CCC=C1c2ccccc2C=Cc2ccccc21`, which outcome is on record?
A: The outcome was “inactive”.

Q: Which outcome does the source give for `CCN(CC)C(=S)SSC(=S)N(CC)CC` here?
A: The outcome was “inactive”.

Test system: not listed separately
Experiment: MultiTox-Fluor Cytotoxicity Assay - LYMP1-003 - Dead Cells (AID 961);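 note: potency is the fitted concentration of half-maximal effect; cells exposed to compound for 16 h at 37 °C; nearly all actives have a fitted effect of over 70% in size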
Conditions: LYMP1-003 lymphoblastoid cells, dead-cell protease fluorescence; series mostly up to 92.2 µM
How it was run: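 Acute toxicity is scored as increased dead-cell protease activity in human lymphoblastoid LYMP1-003 cells after 16 h compound exposure in complete culture medium. Activity is normalized to DMSO basal and 15 uM tetraoctylammonium bromide as full response.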

Q: For `COc1cc2c(c(OC)c1OC)-c1ccc(OC)c(=O)cc1[C@@H](NC(C)=O)CC2`, which Potency is on record?
A: The Potency was 0.631 µM (active).

Q: With `CC/C(=C(\c1ccccc1)c1ccc(OCCN(C)C)cc1)c1ccccc1` as the compound, how does the Potency read?
A: The Potency was 39.8 µM (active).

Q: Which Potency does the source give for `CC1=C(/C=C/C(C)=C/C=C/C(C)=C/C(=O)Nc2ccc(O)cc2)C(C)(C)CCC1` here?
A: Its Potency is 39.8 µM (active).
